# Experimental data as given in PubChem BioAssay (EPA / NIEHS).
# Inconclusive results are not listed. Active and inactive are the calls of the source. The calls were made as follows: active = hit-call score of the fitted dose curve at least 0.9, where 1 is the maximum; inconclusive = response in the unintended direction; inactive = score below 0.9.
# Columns and labels:
# [1] = ACEA_AR_agonist_AUC_viability: ACEA Biosciences xCELLigence Real-Time Cell Analysis on Androgen Receptor Agonism for Viability (AID 2283775);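 as to AC50: viability read 80 hours after compound addition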
# Summary of the method: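 22Rv1 cells; impedance growth kinetics; 8-pt 1:4 dilutions from 100 uM top final, ≤0.5% DMSO; n = 2; 80 h read; AUC viability, loss-of-signal vs DMSO.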
# [2] = ACEA_AR_antagonist_AUC_viability: ACEA Biosciences xCELLigence Real-Time Cell Analysis on Androgen Receptor Antagonism for Viability (AID 2283776);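 also: area under impedance growth curve at 80 h after dosing as viability; hits lower the growth signal relative to DMSO meaning cytotoxicity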
# Summary of the method: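 22Rv1 human prostate cancer cells were seeded on electrode plates, monitored overnight, then exposed to eight 1:4 dilutions from 100 uM final. Impedance-based growth kinetics at 80 h gave an AUC viability endpoint normalized to DMSO.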
# [3] = test system: frog Estrogen Receptor (ESR2), gene 100174814; assay: ATG_frER2_XSP1: Attagene TRANS-FACTORIAL Multi-Species (XSP1) HepG2 Assay for frog Estrogen Receptor (ESR2) (AID 2283774)
# Summary of the method: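 Reporter mRNA from a multiplexed TRANS system, measured by RT-PCR with fluorescent labelling and capillary electrophoresis, 24 hours after chemical exposure. Human HepG2 liver cells carried exogenous frog ER-Gal4 chimera; medium included 3 nM 6-alpha-fluorotestosterone; increases versus DMSO analysed.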
# [4] = test system: frog Estrogen Receptor (ESR1), gene 398734; assay: ATG_frER1_XSP1: Attagene TRANS-FACTORIAL Multi-Species (XSP1) HepG2 Assay for frog Estrogen Receptor (ESR1) (AID 2283777)
# Procedure: (§1) ATG_XSP1_multi-species_TRANS is a cell-based, multiplexed assay created by modifying the existing Attagene TRANS-FACTORIAL system to include a panel of nuclear receptors from some or all the following species: human (Homo sapiens), mouse (Mus musculus), frog (Xenopus laevis), zebrafish (Danio rerio), chicken (Gallus gallus), and turtle (Chrysemys picta). The ECOTOX-FACTORIAL format uses HepG2, a human liver cell line, with measurements taken at 24 hours after chemical dosing in a 24-well plate. Xsp1 included 3 nM 6-alpha-fluorotestosterone to partially stimulate the androgen receptor.ATG_frER1_XSP1 is one of 29 assay components measured or calculated from the ATG_XSP1_multi-species_TRANS assay. It is designed to make measurements of mRNA induction, a form of inducible reporter, as detected with fluorescence intensity signals by Reverse transcription polymerase chain reaction (RT-PCR) and Capillary electrophoresis technology.The assay endpoint ATG_frER1_XSP1 was analyzed in the positive analysis fitting direction relative to DMSO as the negative control and baseline of activity. […] Furthermore, this assay endpoint can be referred to as a primary readout, because this assay has produced multiple assay endpoints where this one serves a reporter gene function. […]
# [5] = test system: zebrafish Estrogen Receptor (ESR2A), gene 317734; assay: ATG_zfER2a_XSP1: Attagene TRANS-FACTORIAL Multi-Species (XSP1) HepG2 Assay for zebrafish Estrogen Receptor (ESR2A) (AID 2283778)
# Summary of the method: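 Reporter transcripts were quantified by RT-PCR, 6-FAM labelling, HpaI digestion and capillary electrophoresis after 24 h dosing. The cells were HepG2 transiently carrying a zebrafish ER2a–Gal4 construct plus multiplexed UAS reporters; medium contained 3 nM 6-alpha-fluorotestosterone.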
# [6] = target: chicken Estrogen Receptor (ESR1), ESR1 (gene 396099) (UniProt P06212); assay: ATG_chERa_XSP1: Attagene TRANS-FACTORIAL Multi-Species (XSP1) HepG2 Assay for chicken Estrogen Receptor (ESR1) (AID 2283779)
# chicken Estrogen Receptor (ESR1), ESR1 (gene 396099), sequence (P06212 whole entry, looked up, the tested form may be a part): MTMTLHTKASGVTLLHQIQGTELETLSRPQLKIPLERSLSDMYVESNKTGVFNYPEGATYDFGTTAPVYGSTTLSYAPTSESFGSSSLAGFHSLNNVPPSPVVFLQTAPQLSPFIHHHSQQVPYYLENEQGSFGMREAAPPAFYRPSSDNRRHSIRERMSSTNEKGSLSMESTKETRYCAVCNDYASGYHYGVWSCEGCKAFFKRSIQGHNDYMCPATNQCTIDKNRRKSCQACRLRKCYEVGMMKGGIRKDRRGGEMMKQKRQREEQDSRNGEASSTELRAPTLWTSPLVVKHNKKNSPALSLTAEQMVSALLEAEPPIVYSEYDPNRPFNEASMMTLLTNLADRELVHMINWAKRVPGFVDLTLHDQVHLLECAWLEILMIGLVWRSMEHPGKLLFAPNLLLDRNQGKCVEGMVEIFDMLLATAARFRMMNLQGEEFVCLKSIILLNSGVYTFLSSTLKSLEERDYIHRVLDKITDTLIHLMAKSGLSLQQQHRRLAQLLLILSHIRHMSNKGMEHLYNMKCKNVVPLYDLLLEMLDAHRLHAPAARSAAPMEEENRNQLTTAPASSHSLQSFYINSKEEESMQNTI
# Summary of the method: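 Trans-activation of an exogenous chicken ERα–Gal4 chimera read as reporter transcript (RT-PCR, fluorescent labeling, capillary electrophoresis) after 24 h compound exposure of transfected HepG2; medium held 3 nM 6-alpha-fluorotestosterone. Positive-direction fit against DMSO.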
# [7] = target: Estrogen receptor (Homo sapiens) (UniProt P03372); assay: ATG_hERa_XSP1: Attagene TRANS-FACTORIAL Multi-Species (XSP1) HepG2 Assay for human Estrogen Receptor (ESR1) (AID 2283780)
# Estrogen receptor (Homo sapiens), sequence (P03372 whole entry, looked up, the tested form may be a part): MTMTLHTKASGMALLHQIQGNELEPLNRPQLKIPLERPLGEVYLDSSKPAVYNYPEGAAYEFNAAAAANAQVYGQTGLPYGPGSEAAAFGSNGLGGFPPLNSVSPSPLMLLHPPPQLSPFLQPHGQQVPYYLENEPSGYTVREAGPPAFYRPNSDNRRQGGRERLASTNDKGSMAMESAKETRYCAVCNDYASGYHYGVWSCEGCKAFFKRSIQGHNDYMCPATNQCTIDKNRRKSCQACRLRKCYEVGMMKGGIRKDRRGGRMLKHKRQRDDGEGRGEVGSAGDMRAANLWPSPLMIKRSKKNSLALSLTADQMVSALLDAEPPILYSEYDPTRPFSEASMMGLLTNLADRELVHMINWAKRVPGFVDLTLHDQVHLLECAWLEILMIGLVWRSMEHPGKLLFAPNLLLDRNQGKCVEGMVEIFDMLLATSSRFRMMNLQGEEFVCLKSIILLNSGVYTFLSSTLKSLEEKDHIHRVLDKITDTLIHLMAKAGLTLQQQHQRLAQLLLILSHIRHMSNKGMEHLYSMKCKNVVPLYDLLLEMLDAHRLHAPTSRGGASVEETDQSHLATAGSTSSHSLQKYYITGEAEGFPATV
# Summary of the method: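 Reporter transcripts from multiplexed GAL4-UAS units driven by NR-Gal4 chimeras in transiently transfected HepG2 were measured by RT-PCR with capillary electrophoresis 24 h post-dose, with 3 nM 6-alpha-fluorotestosterone present; gain-of-signal relative to DMSO.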
# [8] = test system: turtle Estrogen Receptor (ESR1), gene 101933533; assay: ATG_trERa_XSP1: Attagene TRANS-FACTORIAL Multi-Species (XSP1) HepG2 Assay for turtle Estrogen Receptor (ESR1) (AID 2283781)
# Procedure: as §1, with “receptor.ATG_trERa_XSP1” for “receptor.ATG_frER1_XSP1”, “ATG_trERa_XSP1” for “ATG_frER1_XSP1”
# [9] = ACEA_ER_AUC_viability: ACEA Biosciences xCELLigence Real-Time Cell Analysis on Estrogen Receptor Agonism for Viability (AID 2283782);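 also: hit means loss of impedance signal meaning reduced cell growth or viability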
# Summary of the method: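 Viability endpoint: reduced impedance area under the curve relative to DMSO, recorded by real-time electrode sensing over ~80 h of continuous exposure. Duplicate plates of T47D in hormone-depleted medium; eight concentrations, 1:4 dilutions, 100 uM maximum.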
# [10] = target: AR (gene 367) (UniProt P10275); assay: ACEA_AR_agonist_80hr: ACEA Biosciences xCELLigence Real-Time Cell Analysis on Androgen Receptor Agonism for Proliferation (AID 2283783);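 also: hits increase impedance growth signal above DMSO baseline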
# AR (gene 367), sequence (P10275 whole entry, looked up): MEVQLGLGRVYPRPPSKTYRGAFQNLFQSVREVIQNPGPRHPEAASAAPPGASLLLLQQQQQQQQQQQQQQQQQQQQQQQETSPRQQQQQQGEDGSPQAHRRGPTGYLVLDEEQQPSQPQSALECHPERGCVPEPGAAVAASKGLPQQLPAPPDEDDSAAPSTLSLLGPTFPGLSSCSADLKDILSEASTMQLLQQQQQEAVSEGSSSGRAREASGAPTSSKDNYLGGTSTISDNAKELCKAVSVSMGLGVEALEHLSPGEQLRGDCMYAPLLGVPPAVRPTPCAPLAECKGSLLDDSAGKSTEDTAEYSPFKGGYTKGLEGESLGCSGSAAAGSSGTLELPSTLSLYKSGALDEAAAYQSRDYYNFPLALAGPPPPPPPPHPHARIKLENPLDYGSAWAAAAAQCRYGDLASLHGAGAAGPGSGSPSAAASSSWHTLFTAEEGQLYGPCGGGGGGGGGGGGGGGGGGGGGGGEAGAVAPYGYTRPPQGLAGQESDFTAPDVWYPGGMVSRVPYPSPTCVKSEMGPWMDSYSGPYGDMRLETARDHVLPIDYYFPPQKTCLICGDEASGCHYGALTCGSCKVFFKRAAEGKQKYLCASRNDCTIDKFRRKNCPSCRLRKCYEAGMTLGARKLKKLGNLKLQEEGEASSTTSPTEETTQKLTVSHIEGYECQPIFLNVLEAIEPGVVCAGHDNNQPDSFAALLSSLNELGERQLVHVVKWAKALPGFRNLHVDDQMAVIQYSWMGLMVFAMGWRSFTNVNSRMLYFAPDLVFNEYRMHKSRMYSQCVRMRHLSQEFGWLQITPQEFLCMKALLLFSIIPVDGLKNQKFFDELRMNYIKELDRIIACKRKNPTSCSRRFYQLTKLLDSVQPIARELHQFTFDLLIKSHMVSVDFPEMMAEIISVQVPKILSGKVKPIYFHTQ
# Summary of the method: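 Eight concentrations, 1:4 serial dilution from a 100 uM final top, in biological duplicate. Impedance-based real-time growth of 22Rv1 cells after overnight baseline, recorded hourly and read at 80 hours. Controls: testosterone, MG132, assay media.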
structure (smiles),measurement,setting,value
CC(=O)OCCC(C)C,outcome,[1],inactive
CC1=CC(=O)CC(C)(C)C1,outcome,[1],inactive
same,outcome,[2],inactive
Nc1cccc(N)c1,outcome,[2],inactive
O=C(NS(=O)(=O)/C=C/c1ccccc1)c1ccc(F)cc1Cl,AC50,[1],5.76 µM (active)
O=P(OC(CCl)CCl)(OC(CCl)CCl)OC(CCl)CCl,AC50,[3],26 µM (active)
same,AC50,[1],31.8 µM (active)
same,AC50,[2],29.8 µM (active)
same,AC50,[4],3.06 µM (active)
same,outcome,[5],inactive
same,AC50,[6],3.85 µM (active)
same,AC50,[7],2.78 µM (active)
same,AC50,[8],5.66 µM (active)
same,outcome,[9],inactive
CC[C@H]1CC[C@H](NCc2cc3c(cc2OC)[C@H]2C[C@H]2C(=O)N3C)[C@H](c2ccccc2)N1,AC50,[1],17.5 µM (active)
same,AC50,[2],18.2 µM (active)
same,AC50,[9],18.5 µM (active)
CC[C@H]1OC(=O)[C@H](C)[C@@H](O[C@H]2C[C@@](C)(OC)[C@@H](O)[C@H](C)O2)[C@H](C)[C@@H](O[C@@H]2O[C@H](C)C[C@H](N(C)C)[C@H]2O)[C@](C)(O)C[C@@H](C)C(=O)[C@H](C)[C@@H](O)[C@]1(C)O,outcome,[1],inactive
CCCCCCCCCCCCCCCO,AC50,[1],78.9 µM (active)
same,outcome,[9],inactive
Cn1cnc([N+](=O)[O-])c1Sc1ncnc2nc[nH]c12,AC50,[1],1.15 µM (active)
same,AC50,[9],1.42 µM (active)
O=C(CCCCCCCCc1cccnc1)N1CCC(C=C(c2ccccc2)c2ccccc2)CC1,AC50,[1],11.4 µM (active)
same,AC50,[2],12.1 µM (active)
same,outcome,[10],inactive
CCCCCCCCO,outcome,[1],inactive
same,outcome,[9],inactive
CCOCCOCCOCCO,outcome,[2],inactive
CC(C)c1cccc(C(C)C)c1N1C(=O)c2ccc(O)cc2C1=O,AC50,[1],19.4 µM (active)
same,AC50,[9],80.3 µM (active)
O=C(O)CCN(C1(C(=O)NO)CCCC1)S(=O)(=O)c1ccc(Oc2ccc(F)cc2)cc1,outcome,[1],inactive
COC(=O)CC(=O)OC,outcome,[1],inactive
same,outcome,[2],inactive
same,outcome,[9],inactive
CC/C(=C\C(=N/O)C(N)=O)C(C)[N+](=O)[O-] (stereo not drawn),AC50,[2],74.2 µM (active)
O=C(O)CC(O)C(=O)O (stereo not drawn),outcome,[2],inactive
Fc1ccccc1[C@@H](F)COC1CCC(Nc2ncnc3[nH]ncc23)CC1 (stereo partly drawn),AC50,[1],63.2 µM (active)
same,AC50,[2],50 µM (active)
NC(=O)NO,outcome,[2],inactive
COc1ccc(/C=C/S(=O)(=O)NC(=O)c2ccc(C)cc2Cl)cc1,AC50,[1],16.3 µM (active)
C1=CCCC=CCCC=CCC1,outcome,[1],inactive
same,outcome,[9],inactive
O=c1n(CC2CO2)c(=O)n(CC2CO2)c(=O)n1CC1CO1 (stereo not drawn),AC50,[1],0.571 µM (active)
same,AC50,[9],35.7 µM (active)
CC(=O)c1ccc2c(c1)[C@H](NC(=O)c1ccc(F)cc1)[C@@H](O)C(C)(C)O2,outcome,[1],inactive
same,outcome,[2],inactive
CCCCCCc1ccc(O)cc1O,AC50,[1],16.1 µM (active)
same,AC50,[2],13.7 µM (active)
same,AC50,[9],80.1 µM (active)
CNCc1ccc(NC(=O)c2c[nH]c3c2C(=O)CCC3)cc1,AC50,[1],50 µM (active)
same,AC50,[2],67 µM (active)
Clc1nc(Cl)c(Cl)c(Cl)c1Cl,outcome,[1],inactive
same,AC50,[9],92 µM (active)
COCCOc1cc2cc(C(=O)NC3CCN(C(C)C)CC3)n(CC(=O)Nc3ccc(Cl)cn3)c2cn1,AC50,[1],40.9 µM (active)
same,AC50,[2],45 µM (active)
same,outcome,[9],inactive
COC(=O)c1c(Cl)c(Cl)c(C(=O)OC)c(Cl)c1Cl,outcome,[1],inactive
same,outcome,[9],inactive
O=C1OC(=O)C2C3C=CC(C3)C12 (stereo not drawn),outcome,[1],inactive
CC(C)=CCC/C(C)=C/CO,AC50,[2],25.6 µM (active)
CC(C)(O)c1coc(S(=O)(=O)NC(=O)Nc2c3c(cc4c2CCC4)CCC3)c1,outcome,[1],inactive
same,outcome,[9],inactive
O=C(OC[C@H]1O[C@@H](OC(=O)c2cc(O)c(O)c(OC(=O)c3cc(O)c(O)c(O)c3)c2)[C@H](OC(=O)c2cc(O)c(O)c(OC(=O)c3cc(O)c(O)c(O)c3)c2)[C@@H](OC(=O)c2cc(O)c(O)c(OC(=O)c3cc(O)c(O)c(O)c3)c2)[C@@H]1OC(=O)c1cc(O)c(O)c(OC(=O)c2cc(O)c(O)c(O)c2)c1)c1cc(O)c(O)c(OC(=O)c2cc(O)c(O)c(O)c2)c1,AC50,[1],26.3 µM (active)
same,outcome,[9],inactive
Cc1ccc(N)cc1O,AC50,[1],89.7 µM (active)
same,AC50,[2],87.4 µM (active)
same,outcome,[9],inactive
same,outcome,[10],inactive
O=c1[nH]c2ccc(S(=O)CCN3CCC(Cc4ccc(F)cc4)CC3)cc2o1 (stereo not drawn),outcome,[1],inactive
same,outcome,[9],inactive
CC(C)CC(C)(O)C#CC(C)(O)CC(C)C (stereo not drawn),outcome,[2],inactive
CCC(C)(C)C(=O)O[C@H]1C[C@@H](C)C=C2C=C[C@H](C)[C@H](CC[C@@H]3C[C@@H](O)CC(=O)O3)[C@H]21,AC50,[1],29.9 µM (active)
same,AC50,[9],30.5 µM (active)
